Source: PubChem BioAssay (several laboratories)
Only some compounds are listed: those with a hit (about 1.3% of all), similar ones and a draw of the others.
MazF activator – activators of E. coli MazEF toxin-antitoxin RNase. P0AE70. activation, % at 20 µM. actives 0.32% (n = 350,000). AID 504720. FAM/BHQ RNA-DNA oligo cleavage fluorescence, 5 h; in the data active means activation above about 50%
Target sequence (P0AE70 whole entry, looked up): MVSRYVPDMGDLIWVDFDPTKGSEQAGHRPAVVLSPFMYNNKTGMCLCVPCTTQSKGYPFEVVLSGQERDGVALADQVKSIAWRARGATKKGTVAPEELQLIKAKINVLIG
ugtP null kill – kills S. aureus RN4220 lacking UgtP; S. aureus RN4220 ugtP deletion, OD600 growth, 16 h; growth inhibition, % (test concentration not listed); actives 0.54% (n = 330,000); AID 1259309; in the data active means growth inhibition above about 68%;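 further: plate controls were untreated wells for no effect and antibiotic for full effect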
SARS 3CLpro inh – SARS-CoV 3CLpro protease inhibition; inhibition, % at 6 µM; P0C6X7; actives 0.14% (n = 290,000); recombinant SARS-CoV 3CLpro, quenched FRET peptide cleavage; in the data active means inhibition above about 12%
Mtb bLac sens – beta-lactam sensitization of Mtb H37Rv. M. tuberculosis H37Rv growth with meropenem, percent inhibition. inhibition, % at 25 µM. actives 0.27% (n = 330,000); call rule not given here;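 further: growth measured after seven days incubation then overnight dye step; 0% = bacteria only wells and 100% = bacteria with antibiotic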
CCHFV vOTU inh – blocks the CCHF virus ovarian tumor domain protease; actives 0.55% (n = 370,000); inhibition, % at 11.5 µM; CCHFV vOTU protease, Pep-AMC fluorescence; in the data active means inhibition above about 30%; further: 0% = vehicle wells with enzyme and 100% = no enzyme wells
Sa RN4220 lethal – kills Staphylococcus aureus RN4220; inhibition, % (test concentration not listed); AID 1259311; actives 0.33% (n = 330,000); S. aureus RN4220 growth, OD600, 16 h; in the data active means inhibition above about 85%;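 further: plate controls were untreated cells for no effect and reference antibiotic for full effect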
* marks the source's active call; other numbers are inactive results; i = inactive; x = no result shown; ! = a repeat was not active.

SMILES	MazF activator	ugtP null kill	SARS 3CLpro inh	Mtb bLac sens	CCHFV vOTU inh	Sa RN4220 lethal
C=C(C)C(=O)Oc1ccc(N=Nc2ccc(C)cc2)ccc1=O	-5	100*	x	x	12	0
Cc1ccc(C)c(-n2c(C)cc(C=NNC(=O)c3c(C)nc4cc(C)ccn34)c2C)c1	x	-3	x	x	x	2
CCc1ccc(S(=O)(=O)/N=C2\C=C(Nc3ccc(O)cc3)C(=O)c3ccccc32)cc1	2	x	8	24	x	x
Cc1cc(NC(=O)CSc2nc3cc(Cl)ccc3o2)no1	8	1	-4	97	9	3
COC(=O)C1=C(C)NC(C)=C(C(=O)OC2CCCN(Cc3ccccc3)C2)C1c1cccc([N+](=O)[O-])c1 (configuration not stated)	x	10	x	x	x	-16
COC(=O)C1CC[C@@](C)(c2ccc(OC)cc2)C1(C)C (some centres not stated)	x	22	x	x	x	1
C=CCn1c(=O)c(C(=O)Nc2ccc(C)cn2)c(O)c2ccccc21	1	100*	2	92	-7	96*
NC(N)=NS(=O)(=O)c1ccc(NC(=S)NC(=O)c2ccc(Br)cc2)cc1	59*	x	0	3	-3	x
CC(C)CC(CN=[N+]=[N-])N1CCN(Cc2ccccc2)CCC1=O (configuration not stated)	x	2	x	x	x	5
COc1cc2c(C#N)c(N3CCCC3)nc(N)c2c(N)n1	90*!	-6	-5	14	-5	9
CCn1c(/C=C/c2c(C)n(CC)c3ccccc23)nc2ccccc2c1=O	70*	-4	5	-1	16	3
CC(=O)n1cc(/C=C2/N=C(c3ccccc3)OC2=O)c2ccccc21	149*	-1	1	99	27	-1
O=C(NC1CCCCC1)C(c1ccccc1F)n1c(=O)c(-c2ccco2)nc2ccccc21 (configuration not stated)	x	x	x	x	12	x
Cc1ccc(Cl)cc1N1CCN(C(=O)c2ccc(CS(=O)Cc3ccc(Cl)cc3)o2)CC1 (configuration not stated)	-10	96*	-4	-5	15	-8
Oc1cccc(Nc2nc(O)c(/C=C3\C=Nc4ccccc43)s2)c1	-26	2	1	-1	-2	2
COc1ccc2nc(N3CCCC3)c(C#N)cc2c1	70*	-4	-2	0	-33	5
CC1Cc2ccccc2N1C(=O)COC(=O)c1ccco1 (configuration not stated)	7	x	x	x	9	x
NNS(=O)(=O)c1ccc2c(c1)Cc1cc(S(=O)(=O)NN)ccc1-2	154*	0	0	2	9	-2
CC(O)C1CNC(=O)C(=O)N1CCC12CC3CC(CC(C3)C1)C2 (configuration not stated)	x	-1	x	x	x	2
CCCCCCCCCCCCCCCCn1cc[n+](CC(C)=O)c1	-12	101*	7	x	x	100*
COc1ccc(-c2nnc(NC(=O)c3ccc(S(=O)(=O)N4CCc5ccccc5C4)cc3)o2)cc1	-5	99*	-4	35	x	-3
CC(=O)N1C(C)C=C[C@]1(Cc1ccccc1)C(=O)NCc1cc(F)cc(C(F)(F)F)c1 (some centres not stated)	x	-6	x	x	x	8
O=[N+]([O-])c1cc(F)c2cccnc2c1O	3	23	-1	78	14	30
Oc1cc(-c2ccncc2)cc2cccnc12	3	95*	x	90	18	101*
CCN1/C(=C\C=C\C2=[N+](CC)c3ccccc3C2(C)C)C(C)(C)c2ccccc21	i	100*	-11	80	x	100*
SMILES	MazF activator	ugtP null kill	SARS 3CLpro inh	Mtb bLac sens	CCHFV vOTU inh	Sa RN4220 lethal
O=[N+]([O-])c1ccc(NN=Cc2cc(Br)ccc2O)nc1	13	93*	x	x	3	59
CC1CN(c2cc(-c3ccccc3)c3ccccc3n2)CC(C)O1 (configuration not stated)	-1	12	1	-2	5	2
Cc1ccc(S(=O)c2snnc2C)cc1 (configuration not stated)	10	1	-4	-6	-10	2
NC(=O)c1oc2ccccc2c1NC(=O)c1ccc([N+](=O)[O-])o1	14	100*	0	100	11	100*
COc1cc(CCCN2CCNCC2CC2CCCCC2)cc(OC)c1OC (configuration not stated)	x	-1	x	x	x	3
Cc1ccccc1N=Nc1c(O)[nH]c2ccccc12	482*	-14	x	2	6	-4
CC(C)=CCc1c(O)ccc2c1OC(c1ccc(O)c(O)c1)CC2=O (configuration not stated)	86*	2	2	-2	2	0
Cc1ccc(CNC(=O)c2ccc(CNS(=O)(=O)c3ccc4c(c3)C(C)(C)C(=O)N4C)cc2)o1	102*	-2	-8	-4	-2	5
